POLI inh: inhibitors of human DNA polymerase iota; Pol iota fluorescent replication assay, 10 min; 390,000 tested, 1% active; Potency, µM (series often up to 115 µM), hits mostly inhibitors; Q9UNA4; AID 588590
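Pol iota at 10 nM preincubated 15 min with compounds at room temperature; reaction started with fluorescent substrate, 50 nM final. Fluorescence read kinetically at 0 and 10 min; buffer-only wells as negative control.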
Pol beta inh: inhibitors of human DNA polymerase beta. Potency, µM (highest dose often 114 µM), actives largely listed as inhibitors. Pol beta primer extension/strand displacement, fluorescence kinetic. P06746. 340,000 tested, 1.3% active
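Human Pol beta at 10 nM; strand-displacement substrate 50 nM final. Compound exposure 15 min at room temperature before start, reaction 10 min at room temperature.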
FEN1 inh: human FEN1 inhibition; Recombinant FEN1 flap cleavage, fluorescence, 15 min; Potency, µM (top dose mostly 114 µM), usual class: inhibitors; 390,000 tested, 0.35% active; AID 588795; note: nearly all actives have a fitted effect of over 65% in size
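Concentration–response screening of FEN1 (10 nM): 15 min compound preincubation at room temperature, reaction started with 50 nM substrate and read at 0 and 15 min. Corrected, normalized data were fitted by a four-parameter Hill equation.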
POLK inh: blocks human DNA polymerase kappa activity; Q9UBT6; purified Pol kappa, fluorescent DNA synthesis assay, 10 min; Potency, µM (highest dose often 107 µM), usual class: inhibitors; 400,000 tested, 0.53% active; AID 588579
Target sequence (Q9UBT6 whole entry, looked up): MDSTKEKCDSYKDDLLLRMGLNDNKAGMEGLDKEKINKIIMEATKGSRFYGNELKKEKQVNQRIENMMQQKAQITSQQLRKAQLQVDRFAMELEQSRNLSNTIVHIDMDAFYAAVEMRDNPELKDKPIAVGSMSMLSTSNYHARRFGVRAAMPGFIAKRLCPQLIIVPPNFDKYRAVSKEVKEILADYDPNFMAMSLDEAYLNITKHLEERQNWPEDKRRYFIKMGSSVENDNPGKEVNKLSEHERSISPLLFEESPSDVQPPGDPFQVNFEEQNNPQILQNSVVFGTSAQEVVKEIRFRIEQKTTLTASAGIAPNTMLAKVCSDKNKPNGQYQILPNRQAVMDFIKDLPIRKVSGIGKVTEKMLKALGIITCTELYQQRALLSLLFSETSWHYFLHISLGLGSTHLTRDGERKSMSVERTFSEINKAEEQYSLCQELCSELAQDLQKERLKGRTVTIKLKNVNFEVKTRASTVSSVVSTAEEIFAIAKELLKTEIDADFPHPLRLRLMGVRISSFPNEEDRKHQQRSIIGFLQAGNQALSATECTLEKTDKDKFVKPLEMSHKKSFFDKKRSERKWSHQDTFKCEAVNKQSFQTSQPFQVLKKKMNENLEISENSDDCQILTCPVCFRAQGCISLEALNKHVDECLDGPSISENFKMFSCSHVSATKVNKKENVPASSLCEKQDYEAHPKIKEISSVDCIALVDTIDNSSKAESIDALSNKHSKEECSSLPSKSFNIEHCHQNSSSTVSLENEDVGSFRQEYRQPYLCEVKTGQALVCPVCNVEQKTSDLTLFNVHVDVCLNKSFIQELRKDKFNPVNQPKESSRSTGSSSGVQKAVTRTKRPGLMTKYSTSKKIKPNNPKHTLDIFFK
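10 nM Pol kappa was preincubated with compounds for 15 min at room temperature. Reaction started with 50 nM (final) substrate. Fluorescence read kinetically at 0 and 10 min.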
Pol eta inh: blocks human DNA polymerase eta activity; Q9Y253; recombinant Pol eta, fluorescent DNA replication assay; Potency, µM (series often up to 114 µM), actives largely listed as inhibitors; 390,000 tested, 1.2% active; AID 588591
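Pol eta (10 nM) was preincubated with compounds for 15 min at room temperature, after which fluorescent replication substrate (50 nM final) was added to start the reaction. Fluorescence was read kinetically at 0 and 10 min.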
WRN inhibitor: inhibitors of human WRN helicase; Q14191; WRN helicase unwinding, fluorescent forked duplex, kinetic; Potency, µM (doses to about 114 µM), usual class: inhibitors; 360,000 tested, 0.46% active; AID 651768; note: nearly all actives have a fitted effect of over 55% in size
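Enzyme (20 nM final) and test compound sit together 15 min at room temperature before substrate addition. Substrate is a single-forked duplex oligonucleotide (100 nM) labelled with fluorophore and quencher, with 2 mM ATP; helicase unwinding raises red fluorescence, read kinetically.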
A number is an active result; 0 = inactive; ? = inconclusive; - = no result shown; ! = not confirmed by another sample; [ ] = another dose, or the depositor's remark. An excerpt weighted towards active compounds, which were near 2.4% of everything screened. Calls come from the whole dose curve; as a rule, active = well fitted curve in the direction sought with a large enough effect; inconclusive = small, poorly fitted or top-dose-only effect, or another doubt; inactive = no such curve, though single readings can be large; an effect the other way counts as inactive or inconclusive.

SMILES	POLI inh	Pol beta inh	FEN1 inh	POLK inh	Pol eta inh	WRN inhibitor
C[S+](C)CC(=O)c1ccc2ccccc2c1	?	-	0	0	-	-
COc1ccc(C2C=C3CNS(=O)(=O)C3CC2OC(=O)c2cccc(C)c2)cc1 (stereo unspecified)	0	-	0	0	-	-
CC1CCC/C(=N\Nc2ccc(Cl)c(C(=O)O)c2)C1 (stereo unspecified)	?	32µM	0	?	8.9µM	?
Cc1cc2c(c(=O)o1)C1O[C@](c3ccsc3)(Cc3cc(C#N)ccc31)O2	-	10µM	-	-	-	-
CN(C)/C=C/C(=O)c1ccc(-c2ccc(Cl)cc2Cl)o1	0	32µM	0	0	0	0
CN(C)c1ccc(/C=C2\C=Cc3ccccc32)cc1[N+](=O)[O-]	0	-	0	0	-	-
Cc1ccc(S(=O)(=O)Cc2ccc(C(=O)N3CCN(Cc4ccccc4)CC3)o2)cc1	-	25µM	-	-	-	-
O=C1c2ccccc2C(=O)C2OC12 (stereo unspecified)	-	71µM	-	-	-	-
CC(C)c1ccc(NC(=O)C2CCN(S(=O)(=O)c3cccc4nsnc34)CC2)cc1	?	0	0	0	0	-
N#CC1=C(N)Oc2n[nH]c(-c3cccs3)c2C1c1ccoc1 (stereo unspecified)	?	0	?	0	?	44.7µM
COc1ccc(CN2C(=O)N(c3ccc(OC)cc3)C(=O)C2CC(=O)Nc2ccccc2)cc1 (stereo unspecified)	0	0	0	0	0	0
Cn1cc(-c2cc3n(n2)CCC(=O)N3CCCC(=O)Nc2ccc(Cl)cc2)c2ccccc21	89µM	?	0	0	0	-
O=C(C[n+]1ccccc1Cl)c1ccc2c(c1)CCCC2	?	-	0	?	-	-
O=C(COc1ccc(F)cc1)OCc1cc(=O)n2nc(-c3cccs3)sc2n1	?	?	0	?	0	-
CCCOC(=O)NCCCN(C)C	-	-	-	0	-	-
Cc1[nH][nH]c(=O)c1C(c1ccc(-c2ccc(Cl)c(Cl)c2)o1)c1c(C)[nH][nH]c1=O	3.55µM	0	0	0	?	0
CN1CCN(c2nc3c(=O)[nH]c(N)nc3n2C2OC(CO)C(O)C2O)CC1 (stereo unspecified)	0	-	0	0	-	-
COc1cc(/C=C2/SC(=S)NC2=O)ccc1OS(=O)(=O)c1ccc(C)cc1	?	35µM	79µM	0	28µM	?
COc1cc(OC)c(N(C)C(=O)c2sc3nc4n(c(=O)c3c2C)CCCC4)cc1Cl	0	89.1µM	0	0	0	-
O=C(O)CSc1c2c(nc3cc(C(=O)Nc4cccc(C(F)(F)F)c4)ccc13)CCC2	?	?	0	?	40µM	0[11.6 µM]
COc1ccc(NC(=O)CSc2nnc3c(n2)[nH]c2ccc(S(=O)(=O)N(C)C)cc23)c(OC)c1	0	-	0	0	-	-
Cc1ccc(-c2nnc3ccc(SCC(=O)c4ccccc4)nn23)cc1	0	-	0	0	-	-
CN=C1SC(CC(=O)NCCc2ccc(OC)c(OC)c2)C(=O)N1C (stereo unspecified)	?	0	0	?	56.2µM!	0
CCOCC	-	-	-	0	-	-
CC[C@H](C)[C@H](NC(=O)[C@H](CC(=O)O)NC(=O)[C@H](CC(C)C)NC(=O)[C@H](Cc1cnc[nH]1)NC(=O)[C@H](C)NC(=O)[C@H](Cc1ccccc1)NC(=O)[C@H](Cc1ccc(O)cc1)NC(=O)[C@@H](NC(=O)[C@H](C)NC(=O)[C@H](CCC(=O)O)NC(=O)[C@H](CCC(=O)O)NC(=O)[C@H](CC(=O)O)NC(=O)CCC(=O)O)C(C)C)C(=O)N[C@H](C(=O)N[C@@H](Cc1c[nH]c2ccccc12)C(=O)O)[C@@H](C)CC	-	-	-	0	-	-
SMILES	POLI inh	Pol beta inh	FEN1 inh	POLK inh	Pol eta inh	WRN inhibitor
O=C(CSc1nnc(-c2ccc(S(=O)(=O)N3CCCC3)cc2)o1)NCc1ccco1	89.1µM	25.1µM	0	?	?	0
Cc1c(N2C(=O)/C(=C3/C(=O)N(C)c4ccccc43)SC2=S)c(=O)n(-c2ccccc2)n1C	0	0	0	0	0	0
O=c1oc2ccccc2nc1/C=C(\O)c1ccccc1	0	0	?	0	0	0[11.6 µM]
Cc1ccc2c(c1)c1c(c(=O)n(-c3cccc(Cl)c3)c(=O)n1CC(=O)c1ccc(Cl)cc1)n2C	79.4µM	0	0	0	0	-
COc1cc(OC)c2ccc(=O)oc2c1C(CC(=O)N1CCCC(C)C1)c1ccc2c(c1)OCO2 (stereo unspecified)	?	39.8µM	0	?	39.8µM	0
Nc1ncnc2c1ncn2[C@H]1O[C@@H](CSCC[C@@H](N)C(=O)O)[C@H](O)[C@@H]1O	-	-	-	0[19.4 µM]	-	-
Cc1ccnc(NC(=O)CCS(=O)(=O)c2ccccc2)c1	0	22.4µM	0	0	0	0
O=C(N/N=C/c1ccc2ccccc2c1)c1ccc(COc2ccc3c(c2)CCC3)o1	0	35µM	?	0	10µM	?
Nc1nc2c(s1)COc1ccccc1-2	0	0	0	0	0	0
Cc1cccc(NC(=O)CNCC(=O)Nc2cccc(C)c2C)c1C	0	0	0	0	0	0
Cc1c(N=C2C=CC(=O)c3ccccc32)c(=O)n(-c2ccccc2)n1C	?	?	0	0	45µM	0
CC(/C=C/C1(O)C(C)CC(O)CC1(C)C)OC1OC(CO)C(O)C(O)C1O (stereo unspecified)	?	25.1µM	?	56.2µM	35.5µM	0
Cc1ccc(NC(=O)CSc2nc(NS(=O)(=O)c3ccccc3)cc(=O)[nH]2)cc1	?	22µM	79µM	22µM	22µM	50µM
CCc1c(C)nc2cc(-c3ccc(Cl)cc3)[nH]n2c1=O	0	0	0	0	0	0
CN(CCC#N)c1ccc(/C=C/c2ccnc3ccccc23)cc1	0	-	0	0	-	-
CCC1=NN2C(=N)/C(=C\c3cccn3-c3ccc(Br)cc3)C(=O)N=C2S1	?	0	15.8µM	0	0	0
C[C@]12CC[C@@H](O)C[C@@H]1CC[C@@H]1[C@@H]2CC[C@]2(C)C=CC[C@@H]12	-	-	-	0[19.4 µM]	-	-
CC(=O)Nc1ccc(S(=O)(=O)Nc2nc3ccccc3nc2Nc2ccc(S(N)(=O)=O)cc2)cc1	0	0	0	0	0	0
COc1ccccc1CCC(=O)O	0	-	0	0	-	-
CC(C)C[C@H](NC(=O)CNC(=O)[C@H](CCC(N)=O)NC(=O)[C@H](CC(C)C)NC(=O)[C@H](CC(C)C)NC(=O)[C@H](CCCNC(=N)N)NC(=O)[C@H](CCC(N)=O)NC(=O)[C@H](CC(C)C)NC(=O)[C@H](CCCNC(=N)N)NC(=O)[C@H](C)NC(=O)CNC(=O)[C@H](CCC(=O)O)NC(=O)[C@H](CCCNC(=N)N)NC(=O)[C@H](CC(C)C)NC(=O)[C@H](CCCNC(=N)N)NC(=O)[C@H](CO)NC(=O)[C@H](CC(C)C)NC(=O)[C@H](CCC(=O)O)NC(=O)[C@H](CO)NC(=O)[C@@H](NC(=O)[C@H](Cc1ccccc1)NC(=O)[C@@H](NC(=O)CNC(=O)[C@H](CC(=O)O)NC(=O)[C@H](CO)NC(=O)[C@@H](N)Cc1cnc[nH]1)[C@@H](C)O)[C@@H](C)O)C(=O)N[C@H](C(N)=O)C(C)C	-	-	-	0	-	-
COc1ccccc1/C=C/C=N/n1c(-c2n[nH]c3c2CCC3)n[nH]c1=S	0	7.94µM	0	0	?	0
Cn1cc(NC(=O)c2cc(NC(=O)c3cc(NC=O)cn3C)cn2C)cc1C(=O)NCCC(=N)N	-	14µM	-	0.79µM	-	-
COc1cc(C2CC(=O)Nc3c2c(=O)n(C)c2ncnn32)cc(OC)c1OC (stereo unspecified)	50µM	0	0	0	0	-
COc1ccc(C(=O)Nc2ccccc2C(=O)O)cc1NC(=O)C(c1ccccc1)c1ccccc1	0	?	0	0	89.1µM	0[11.6 µM]
Cc1cccc(C(=O)Nc2nnc(S(=O)(=O)N3CCCc4ccccc43)s2)c1	0	0	0	0	?	-
